Sfp inh – blocks B. subtilis Sfp PPTase activity; Q9F4F7; Biochemical Sfp PPTase activity, qHTS; Potency, µM, for inactives: largest response in the series, negative = inhibition, most hits filed as inhibitors; 3.5% of 310,000 active;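 also: the enzyme is Sfp with the accession as filed and its product quenches rhodamine fluorescence; potency is read from the fitted curve at half-maximal effect; 0% = enzyme reaction without inhibitor and -100% = no enzyme wells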
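Fluorescence-quenching assay with 15 nM Sfp, 5 uM rhodamine-CoA and 12.5 uM BHQ-2-labelled ybbR peptide in pH 7.6 Hepes/MgCl2 buffer. Enzyme was pre-incubated with compound for 15 min at room temperature. Rate was taken from the 30-min fluorescence change (525/598 nm).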
rTrxR1 inhibitor – blocks rat thioredoxin reductase 1; O89049; recombinant rTrxR1, NADPH fluorescence consumption, selenite substrate; Potency, µM (top dose mostly 114 µM), without a hit: at the highest dose activity change, negative = inhibition, most hits filed as inhibitors; 1% of 390,000 active; AID 588453; also: potency is read from the fitted curve at half-maximal effect; % is scaled to controls: 0 for no effect and ±100 for the full control effect; nearly all actives have a fitted effect of over 65% in size
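Rat TrxR1 (90 nM in the dispensed reagent) was pre-reduced with 400 uM NADPH for 5 min at room temperature, then incubated with compound for 15 min. After 400 uM selenite was added, NADPH fluorescence (Ex 340/Em 450 nm) was followed for 8 min.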
GLS inh – inhibitors of human glutaminase (GLS). O94925. GLS enzymatic activity, qHTS titration. Potency, µM (titrated, usually from 45.5 µM), without a hit: at the top dose activity change, negative = inhibition, usual class: inhibitors. 0.21% of 410,000 active; also: potency is read from the fitted curve at half-maximal effect; % is scaled to controls: 0 for no effect and ±100 for the full control effect
Target sequence (O94925 whole entry, looked up): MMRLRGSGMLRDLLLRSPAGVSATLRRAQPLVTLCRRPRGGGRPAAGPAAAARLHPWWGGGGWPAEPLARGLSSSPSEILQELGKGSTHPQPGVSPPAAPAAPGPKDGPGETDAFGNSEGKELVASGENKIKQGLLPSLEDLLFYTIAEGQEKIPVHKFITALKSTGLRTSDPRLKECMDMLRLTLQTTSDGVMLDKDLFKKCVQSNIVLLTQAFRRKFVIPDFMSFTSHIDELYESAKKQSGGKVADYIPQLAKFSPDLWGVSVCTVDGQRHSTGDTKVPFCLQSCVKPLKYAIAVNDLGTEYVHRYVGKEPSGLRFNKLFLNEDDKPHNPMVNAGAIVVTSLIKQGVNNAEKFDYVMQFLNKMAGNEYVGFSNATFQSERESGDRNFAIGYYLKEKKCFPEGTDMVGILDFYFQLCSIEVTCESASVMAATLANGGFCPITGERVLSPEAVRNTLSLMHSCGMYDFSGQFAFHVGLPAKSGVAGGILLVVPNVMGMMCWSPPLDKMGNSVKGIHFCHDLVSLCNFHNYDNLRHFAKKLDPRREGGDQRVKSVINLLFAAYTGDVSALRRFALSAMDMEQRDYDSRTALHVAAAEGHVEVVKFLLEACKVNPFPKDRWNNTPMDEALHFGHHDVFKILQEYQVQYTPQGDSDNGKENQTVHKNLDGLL
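Assay buffer: 45 mM KH2PO4 pH 8.2, 0.02% Tween-20. hKGA acts on L-glutamine (1 mM solution added); product glutamate is reported by an oxidase/peroxidase Amplex Red coupling, with fluorescence taken at baseline and 30 min.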
GCN5L2 inh – blocks human GCN5L2 histone acetyltransferase. AID 504327. Q92830. GCN5L2 HAT assay, ThioGlo1 CoA-SH fluorescence. 0.21% of 390,000 active. Potency, µM (titrated, usually from 58.9 µM), inactives show at the highest dose activity change, negative = inhibition, actives largely listed as inhibitors; also: potency is read from the fitted curve at half-maximal effect; % is scaled to controls: 0 for no effect and ±100 for the full control effect
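GCN5L2 (20nM final) in 50mM HEPES, 0.1mM EDTA pH 7.5, 0.01% Tween-20 was preincubated 15 min at room temperature with compound, then given ThioGlo1 (50uM), H3(1-25) peptide (75uM) and acetyl-CoA (70uM); CoA-thiol fluorescence (Ex340/Em540) was read at 0 and 20 min.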
TrxR1 substrate – rat thioredoxin reductase 1 substrate activity. O89049. purified TrxR1 substrate turnover, NADPH consumption readout. Potency, µM (doses to about 114 µM), without a hit: at the highest dose activity change, negative = substrate turnover. 0.01% of 390,000 active. AID 588456; also: potency is read from the fitted curve at half-maximal effect; % is scaled to controls: 0 for no effect and ±100 for the full control effect; nearly all actives have a fitted effect of over 50% in size
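Rat TrxR1, dispensed at 90 nM, was prereduced with 400 uM NADPH (final) for 5 min at ~22 deg C, then incubated with compound 15 min before 400 uM selenite. A first-read NADPH fluorescence drop versus no-compound background flagged substrates.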
VDR inh – inhibitors of human vitamin D receptor; P11473; VDR-SRC2-3 peptide fluorescence polarization, 2 h; Potency, µM, inactives show max response, negative = inhibition, actives largely listed as inhibitors; 0.93% of 400,000 active; AID 504847; also: potency is read from the fitted curve at half-maximal effect; % is scaled to controls: 0 for no effect and ±100 for the full control effect
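VDR–SRC2-3 interaction, FP format. Cmpds 23 nl via pintool, brief spin, 2 h ambient incubation.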
USP1 UbRho – validation of human USP1/UAF1 inhibitors; shares compounds with VDR inh; Ub-Rhodamine cleavage, fluorescence kinetic read; Potency, µM (series often up to 56.8 µM), without a hit: at the highest dose activity change, negative = inhibition, hits mostly inhibitors; 50% of 50 active
VDR inh confirm – inhibits human vitamin D receptor, primary hit validation; shares compounds with VDR inh; VDR-coactivator inhibition assay, qHTS confirmation; Potency, µM, usual class: inhibitors; 89% of 840 active; also: potency is read from the fitted curve at half-maximal effect
VDR FP fluor – blocks human VDR-coactivator binding in fluorescein assay | shares compounds with VDR inh | Potency, µM (top dose mostly 57.1 µM), without a hit: at the top dose activity change, negative = inhibition, hits mostly inhibitors | AID 602200 | VDR-coactivator binding, fluorescein fluorescence polarization | 48% of 840 active; also: potency is read from the fitted curve at half-maximal effect
VDR bla reporter – VDR (human) inhibition, cell-based beta-lactamase validation; VDR beta-lactamase reporter cells, FRET ratio; cells co-treated with VDR agonist LG190178; 23% of 840 active; Potency, µM (series often up to 46.1 µM), inactives show at the highest dose activity change, negative = inhibition, actives largely listed as inhibitors; shares compounds with VDR inh; also: potency is read from the fitted curve at half-maximal effect; % is scaled to controls: 0 for no effect and ±100 for the full control effect
VDR viability – cytotoxic in counter-screen for VDR inhibitors; cytotoxicity counter-screen, cell viability, qHTS; Potency, µM (doses to about 48.3 µM), without a hit: at the highest dose activity change, negative = cytotoxicity, usual class: cytotoxic; shares compounds with VDR inh; 18% of 840 active;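 also: potency is read from the fitted curve at half-maximal effect; plate controls were DMSO for no effect and high-concentration cycloheximide for full effect; nearly all actives have a fitted effect of over 75% in size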
* hit, by the source's call; u = inconclusive; x = no result given; [ ] = dose if it differs, or a comment. Compounds with a hit are over-represented: about 3.8% of the library has one in this group of screens. Calls follow the shape of the dose curve; as a rule, active = well fitted curve in the direction sought with a large enough effect; inconclusive = small, poorly fitted or top-dose-only effect, or another doubt; inactive = no such curve, though single readings can be large; an effect the other way counts as inactive or inconclusive.

SMILES	Sfp inh	rTrxR1 inhibitor	GLS inh	GCN5L2 inh	TrxR1 substrate	VDR inh	VDR inh confirm	VDR FP fluor	VDR bla reporter	VDR viability	others
CSCCC(NC(=O)/C(=C\c1ccco1)NC(=O)c1ccco1)C(=O)O (stereo not drawn)	-21%	-8%	-7%	-8%	3%	-9%	x	x	x	x
CCCCC1=CC2=CC(=O)C(C)(OC(=O)CC)C(=O)C2=CO1 (stereo not drawn)	10%	-3%[57.1 µM]	u	x	4%[57.1 µM]	-12%	x	x	x	x
Cc1ccc(C2(C)NC(=O)N(CC(=O)Nc3nc(-c4ccccn4)cs3)C2=O)cc1 (stereo not drawn)	x	2%	-18%	-23%	-7%	u	11*	u	u	-16%
Cc1ccccc1N=Nc1c(O)[nH]c2ccccc12	x	u	0%	x	10%[57.1 µM]	-15%	x	x	x	x
COc1cc(OC)cc(C(=O)NC(=S)N2CCCCCC2)c1	8%	13%[57.1 µM]	-2%	0%	-6%	u	x	x	x	x
CSc1nnc(NC(=O)c2nc(S(=O)(=O)Cc3ccccc3)ncc2Cl)s1	-10%	32µM*	-7%	-6%	-8%	u	10*	8.9µM*	5.2µM*	27µM*
COc1ccc(/C=C2\C(=O)N(c3c(Cl)cc(Cl)cc3Cl)N=C2NC(=O)c2cccc([N+](=O)[O-])c2)cc1	u	4.5µM*	4%	u	-14%	u	2.8*	1.3µM*	u	-14%
CCCCOC(=O)NS(=O)(=O)c1sc(CC(C)C)cc1-c1ccc(Cn2c(CC)nc3c(C)cc(C)nc32)cc1	x	u	x	-26%	u	-3%	x	x	x	x	USP1 UbRho=u
Nc1ncnc2c1ncn2[C@@H]1O[C@H](CNCc2ccc(-c3cc(C(F)(F)F)ccc3Cl)o2)[C@@H](O)[C@H]1O	x	-22%	1%	-7%	-3%	28µM*	u	u	11%	14%
CCn1c(CSc2nnc(-c3ccncc3)n2CCOC)nc2cc(C(=O)O)ccc21	-3%	15%[57.1 µM]	15%	-4%	-3%	13µM*	21*	22%	5%	19%
Cc1nc(N=Nc2ccc(C(=O)O)cc2)c(COP(=O)(O)O)c(C=O)c1O	x	u	x	-15%	24%[57.1 µM]	-3%	x	x	x	x	USP1 UbRho=5.9µM*
O=C(Nc1ccccc1)c1ccccc1NC(=O)C1CCCCC1	u	-10%	-14%	-13%	-11%	-6%	x	x	x	x
c1ccc(-c2ccc(C3=Nn4c(Cn5nnc6ccccc65)nnc4SC3)cc2)cc1	28µM*	-5%	-9%	u	-6%[2.29 µM]	u	14*	10µM*	-9%	-9%
CC1CCc2c(sc3nc(CN4CCOCC4)nc(Sc4ccccc4)c23)C1 (stereo not drawn)	-27%	-4%	0%	0%	5%	-14%	x	x	x	x
O=C(COc1ccc(Br)cc1Cl)NC(=S)N1CCc2ccccc21	0%	-25%	13%	0%	-4%	4%	x	x	x	x

Screening results from PubChem BioAssay.
